Data as given in PubChem BioAssay.

Assay: S. cerevisiae RM11-1a growth modifiers, primary screen, strain RM11-1a, OD600, basal, 24 h (AID 1177);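 also: cultures grown under basal conditions with no added stressor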
Details: OD600, 24 h, higher = more signal, called active from +8 up or from −8 down
Also: test concentration not given here.

z-score, inactive:
CCOC(=O)C1=CC[C@@H](c2ccccc2Cl)N(S(=O)(=O)c2ccc(C)cc2)C1 -0.24
O=C1O[C@H](c2ccccc2)[C@H](c2ccccc2)N2[C@H]1[C@@H](C(=O)O)[C@]1(C(=O)Nc3ccc(C#CC4=CCCCC4)cc31)[C@H]2c1ccc(OCCO)cc1 1.26
N#Cc1ccc(NN2C(C(O)c3ccc([N+](=O)[O-])cc3)C=CC3C(=O)N(c4ccccc4)C(=O)C32)cc1 (configuration not stated) -0.487
C=C(CCCC)/C(=C/C[C@H](OC(C)=O)c1ccc(CO)o1)c1cnc2ccccc2c1 1.66
O=C1OCCC=C[C@H]2OC34C=CCN(Cc5ccccc5)C(=O)[C@H]3N(CCCCCCO)C(=O)[C@@H]4C12 (some centres not stated) 0.589
C[C@]1(C(=O)NCc2ccccc2)c2ccccc2C(=O)N(Cc2ccc(OC(F)(F)F)cc2)[C@H]1c1ccc(CO)cc1 -0.593
CC(C)NC(=O)[C@@]1(Cc2ccccc2I)c2ccccc2C(=O)N(Cc2ccccc2)[C@H]1c1ccc(CO)cc1 -0.0378
O=C1N(CCS(=O)(=O)c2ccccc2)c2ccccc2C[C@@]12COC(c1ccc(OCCCO)cc1)=N2 1.31
CC1CC/C=C\[C@H]2OC34C=CCN(Cc5ccccc5)C(=O)[C@H]3N(CCCCCO)C(=O)[C@@H]4C2C(=O)O1 (some centres not stated) 0.0882

Assay: E. coli acrAB mutant growth effects, primary screen, E. coli filamentation inducers, strain DRC39, OD650, 24 h (AID 1178);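 also: growth measured as culture turbidity by optical density at 650 nm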
Details: higher = more signal, called active from +8 up or from −8 down

z-score, inactive:
COCCOC(=O)N1C(=O)[C@@]2(c3cc(C#CCNC(N)=O)ccc31)[C@H](C(=O)N1CCc3cc(OC)c(OC)cc3C1)[C@H]1C(=O)O[C@H](c3ccccc3)[C@H](c3ccccc3)N1[C@@H]2c1ccc(OCCO)cc1 0.987
CCOC(=O)C1=CC[C@@H](c2ccccc2)N(S(=O)(=O)c2ccc(C)cc2)[C@H]1C(=O)OCC -0.0018
O=C(CS)NCCCCCCNC(=O)[C@@H]1C[C@@H]2C(=O)N3CCC[C@H]3C(=O)N2[C@@H]1c1ccc(O)cc1 -0.0727
CCOC(=O)C1=CCC(c2ccc([N+](=O)[O-])cc2)N(S(=O)(=O)c2ccc(C)cc2)C1 (configuration not stated) -0.627
COCCOC(=O)N1C(=O)[C@@]2(c3cc(C#CCNC(N)=O)ccc31)[C@H](c1ccc(O)cc1)N1[C@H](c3ccccc3)[C@H](c3ccccc3)OC(=O)[C@H]1[C@@H]2C(=O)Nc1nc2ccccc2s1 2.74
O=c1cccc(CCc2ccccc2)o1 -0.74
O=C1N(CCS(=O)(=O)c2ccccc2)Cc2ccccc2[C@H]2OC(c3ccc(OCCCO)cc3)=N[C@@]12CCS(=O)(=O)c1ccccc1 1.69
CN(C)C(=O)[C@@]1(CCC(=O)OC(C)(C)C)N=C(c2ccc(OCCCO)cc2)O[C@H]1c1ccccc1 0.541
O=C1C2C=CC(C(O)c3ccc(-c4ccccc4)s3)N(n3cnnc3)C2C(=O)N1Cc1ccccc1 (configuration not stated) -0.27
CC(C)C(O)C1C=CC2C(=O)N(c3ccccc3)C(=O)C2N1Nc1ccc(C#N)cc1 (configuration not stated) -0.718
COC(=O)c1ccc(C(O)C2C=CC3C(=O)N(C)C(=O)C3N2NC(=O)OC(C)(C)C)o1 (configuration not stated) -0.685
CCOC(=O)C1=C[C@@H](CC)N(S(=O)(=O)c2ccc(C)cc2)[C@H]1c1ccccc1 -0.823
COC(=O)[C@@]1(Cc2ccccc2)[C@H]2c3cc(C(=O)N(C)C)n(Cc4c(-c5ccccc5)noc4C)c3C[C@H]2CN1C(=O)c1ccccc1 -0.539
COCCOC(=O)N1C(=O)[C@@]2(c3cc(C#CCNC(N)=O)ccc31)[C@H](c1ccccc1OCCO)N1[C@H](c3ccccc3)[C@H](c3ccccc3)OC(=O)[C@H]1[C@@H]2C(N)=O -0.144
CC(C)N1C(=O)[C@@]2(c3ccc([N+](=O)[O-])cc3)CC(=O)N(CC34CC5CC(CC(C5)C3)C4)[C@@H]2c2ccc(CO)cc21 0.101
CC(=O)NCCCC[C@@H]1NC(=O)[C@@H]2C[C@H](C(=O)NCCCCN(C)C)[C@H](c3ccc(O)cc3)N2C1=O 1.23
Cc1ccccc1C(O)C1C=CC2C(=O)N(C)C(=O)C2N1N1CCCCC1 (configuration not stated) -0.751
CCOC(=O)C[C@H]1[C@H](OC(=O)c2ccc(C(=O)c3ccccc3)cc2)[C@@H](NC(=O)C2CCCCC2)c2cc(OCCCO)ccc2N1C(=O)c1ccccc1 -0.715
